From PubChem BioAssay AID2227 (Johns Hopkins Ion Channel Center, 2009)
Screen size: about 310,000 compounds; about 1,300 (0.42%) were called active.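 How the source made its calls: active means B-score of calcium response area above 5 SD of library B-scores, with initial fluorescence ratio within 5 SD of library; inactive means the rest.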 The full list was thinned out, with actives kept by preference.

Target: Short transient receptor potential channel 4 (Mus musculus) (UniProt Q9QUQ5)
Experiment: TRPC4 channel potentiators under submaximal DAMGO – cell-based, mouse TRPC4beta, HEK293 mu-opioid, Fluo-4 calcium, primary screen (AID 2227);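 on B-score: B-score of integrated fluorescence ratio over time as area under calcium response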
Details: DAMGO EC20, Fluo-4 Ca2+ flux, at 10 µM; active compounds read high

Sequence of Short transient receptor potential channel 4 (Mus musculus) (Q9QUQ5 whole entry, looked up): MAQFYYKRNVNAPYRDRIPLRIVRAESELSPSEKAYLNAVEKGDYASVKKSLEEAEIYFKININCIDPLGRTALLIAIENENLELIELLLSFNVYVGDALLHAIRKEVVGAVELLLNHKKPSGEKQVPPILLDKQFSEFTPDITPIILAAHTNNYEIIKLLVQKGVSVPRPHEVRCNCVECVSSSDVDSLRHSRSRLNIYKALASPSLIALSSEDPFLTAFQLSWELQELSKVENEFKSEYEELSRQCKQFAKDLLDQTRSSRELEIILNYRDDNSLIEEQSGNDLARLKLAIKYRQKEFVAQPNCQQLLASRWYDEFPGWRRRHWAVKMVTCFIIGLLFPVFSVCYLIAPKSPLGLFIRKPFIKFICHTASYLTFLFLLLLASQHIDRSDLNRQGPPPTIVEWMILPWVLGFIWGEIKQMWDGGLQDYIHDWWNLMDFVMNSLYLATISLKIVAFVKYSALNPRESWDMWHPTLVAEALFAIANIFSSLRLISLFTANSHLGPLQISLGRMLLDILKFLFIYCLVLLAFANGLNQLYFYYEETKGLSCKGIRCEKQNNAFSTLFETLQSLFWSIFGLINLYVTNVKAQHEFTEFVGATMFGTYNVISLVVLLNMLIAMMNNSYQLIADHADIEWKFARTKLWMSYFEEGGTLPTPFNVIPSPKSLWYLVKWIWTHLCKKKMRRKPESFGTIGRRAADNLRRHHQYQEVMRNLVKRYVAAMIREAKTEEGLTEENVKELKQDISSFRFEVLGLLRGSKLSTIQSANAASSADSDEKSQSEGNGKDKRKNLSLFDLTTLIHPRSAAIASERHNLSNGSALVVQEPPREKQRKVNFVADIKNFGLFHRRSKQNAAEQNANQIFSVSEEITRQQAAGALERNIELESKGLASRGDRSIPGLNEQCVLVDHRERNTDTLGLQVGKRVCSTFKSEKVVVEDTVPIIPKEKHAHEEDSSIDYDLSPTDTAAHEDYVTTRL

B-score, inactive:
O=C(CN1CCN(Cc2ccccc2)CC1)Nc1ccc(F)c(F)c1
CCCCN(CC)C(=O)C1CCCN(S(=O)(=O)c2cccc3nsnc23)C1 (configuration not stated)
NC(=O)CSc1nnc(NC(=O)c2ccc3ccccc3c2)s1
Cc1cccc(N2CCN(C(=O)c3cnn4c(C(F)F)cc(-c5ccccc5)nc34)CC2)c1C
CSc1ccccc1NC(=O)CN(C)CC(=O)Nc1ccc(Cl)cc1[N+](=O)[O-]
Cc1cccc(OCCCC(=O)Nc2ccc(S(=O)(=O)N3CCCC3)cc2)c1
COCCCNC(=S)NC(=O)c1ccccc1
Cc1c(C(=O)NCCN2C(=O)S/C(=C\c3cccs3)C2=O)cccc1[N+](=O)[O-]
CCOc1ccc(NS(=O)(=O)c2ccc(C)c(C(N)=O)c2)cc1
C=CCNC(=O)CC12CC3CC(C1)CC(CC(=O)NCC=C)(C3)C2
CCOC(=O)C1CCCN(CCSc2ccc(C)cc2)C1 (configuration not stated)
CN(N)c1nc(N2CCCC2)nc(N2CCCC2)n1
Cc1cccc(Cn2c(SCCO)nc3c2c(=O)n(C)c(=O)n3C)c1
N#Cc1cccc(OC(=O)c2ccc3c(=O)n4c(nc3c2)CCC4)c1
Cc1ccc(-c2nnn(CC(=O)N(Cc3ccco3)C(C(=O)NC(C)(C)C)c3ccncc3)n2)o1 (configuration not stated)
COc1ccc(OCCn2ccnc2C)cc1
C/C(=N/NC(=O)CCc1ccccc1)c1ccco1
Cc1cccc(NC(=O)c2cccc(S(=O)(=O)N3CCCC3)c2)n1
O=C(NNC(=O)C1C2CCC(C2)C1C(=O)O)c1ccc(Cl)cc1 (configuration not stated)
COc1cc(C(=O)N2CCN(C)CC2)cc(OC)c1OC
CCCc1nc2scc(-c3ccc(C)cc3)c2c(=O)n1N
O=S(=O)(Nc1cccc(-n2cnnn2)c1)c1cnc(Cl)c(Cl)c1
CC1CCCCC1NC(=O)CO/N=C/c1ccc(OC(F)F)cc1 (configuration not stated)
COc1ccccc1N(C)S(=O)(=O)c1ccc(C(=O)NC2CCCCCC2)cc1
Cc1ccc(S(=O)(=O)N2CCN(C(=O)Cc3sc(C)nc3-c3ccc(F)cc3)CC2)c(C)c1
CC(=O)c1ccccc1OCc1ccc(C(=O)c2ccccc2)cc1
CCOC(=O)N1CCN(C(=O)c2ccc(S(=O)(=O)Nc3cccc(C(F)(F)F)c3)cc2)CC1
C=C(C)COc1ccc(-c2ncncc2-c2ccc(OC)cc2)c(O)c1
CC(=N\NC(=O)c1cc(Br)ccc1O)/C(=N/O)C(=O)Nc1ccccc1
CCOC(=O)C1=C(c2ccc(OC)cc2)C(=O)c2ccccc2C1=O
CCc1nc2oc3ccccc3c(=O)c2c(=O)n1Cc1ccc(OC)cc1
Cc1ccc(/C=N/NC(=S)Nc2cccc(S(=O)(=O)N(C)C)c2)o1
Cc1nn(CC(=O)Nc2ccc(N(C)C)cc2)c(C)c1[N+](=O)[O-]
O=[N+]([O-])c1cc(S(=O)(=O)CCCN2CCOCC2)ccc1F
COC(=O)c1cc(C(=O)OCC(=O)Nc2cc(C)on2)cc([N+](=O)[O-])c1
C=CCc1cc(C)ccc1OCCCn1ccnc1
Cc1cccc(CCNC(=O)Cn2ncc3c([nH]c4ccc(C)cc43)c2=O)c1
O=C1c2ccccc2C(=O)c2c1cccc2N1CCN(CCO)CC1
COc1ccc(OC)c(S(=O)(=O)N2CCCC(C(=O)NCCc3ccccc3)C2)c1 (configuration not stated)
O=C(CN1CCN(C(=O)c2ccco2)CC1)Nc1ccc2c(c1)OCO2
Cc1cccn2c(=O)c(C=O)c(Nc3ccc(S(N)(=O)=O)cc3)nc12
CCOc1ccc(N2C(=O)/C(=C/c3ccc(C)o3)N(C)C2=S)cc1
Cc1cc(-n2nc(C)cc2C)n2nc(C)c(-c3ccccc3)c2n1
CCc1ccc(/C=N/NC(=O)c2nnn(-c3nonc3N)c2CN2CCc3ccccc32)cc1
Cc1ccc(C(=O)COC(=O)c2cccc(N3C(=O)c4c(C)nc5ccccc5c4C3=O)c2)cc1C
O=C(Nc1cccc(Cl)c1N1CCOCC1)c1ccc2c(c1)OCCO2
COc1ccccc1OCc1ccc(C(=O)N2CCN(C)CC2)o1
Cc1ccc(C(=O)NCCc2nnc(SCC(=O)Nc3cccc(C(=O)O)c3)n2C)cc1
C=CCC1(C(=O)N(C)Cc2ccccc2)CCN(C(=O)OC(C)(C)C)CC1
Cc1cccc(C)c1NC(=O)C1(N(C(=O)c2ccccn2)c2ccc(O)cc2)CCCCC1
Cc1cccn2c(=O)c(/C=C(\C#N)S(=O)(=O)c3ccc(Cl)cc3)c(N3CCC(C(N)=O)CC3)nc12
CC(=O)c1ccc(N2CCN(S(=O)(=O)c3ccc4c(c3)CC(=O)N4C)CC2)cc1
Cc1ncc([N+](=O)[O-])n1CCOC(=O)c1ccc(Br)cc1
C[C@]12C=CC(=O)C=C1CC[C@@H]1[C@@H]2C(=O)C[C@@]2(C)[C@H]1CC[C@]2(O)C(=O)CO
CC(=O)O[C@]1(C(C)=O)CC[C@H]2[C@@H]3C=C(C)C4=CC(=O)CC[C@]4(C)[C@H]3CC[C@@]21C
ONC(=Nc1ccccc1)c1ccccc1Cl
Cc1cc(Nc2cccc(F)c2)n2ncnc2n1
O=C(c1ccco1)N1CCN(C(=O)C2CCCN(S(=O)(=O)c3cccc4nsnc34)C2)CC1 (configuration not stated)
Brc1ccccc1/C=N/Nc1nc2ccccc2o1
O=C(COc1ccc(Cl)cc1)Nc1ccc2c(c1)OCO2
COc1ccccc1C1C2=C(COC2=O)Nc2cc3c(cc21)OCO3 (configuration not stated)
CCOc1ccc(S(=O)(=O)NCCCn2ccnc2)cc1NC(C)=O
C=CCSc1nnc(N2C(=O)C(O)=C(C(=O)c3ccco3)C2c2ccc(F)cc2)s1 (configuration not stated)
CCOC(=O)C(CC)/C(C)=N\NC(=O)c1cccc(C)c1 (configuration not stated)
CCC(C)(C)NC(=O)c1cc([N+](=O)[O-])ccc1N1CCCCC1
O=C(N/N=C/c1ccc(OCC2COCCO2)cc1)c1ccc(Br)cc1 (configuration not stated)

B-score, active:
CCCCOc1ccc(CSC(=N)N)cc1[N+](=O)[O-] 21
COC(=O)C1=C(C)NC2=C(C(=O)c3ccccc32)C1c1ccc(-c2ccc(C(=O)O)cc2)o1 (configuration not stated) 16
O=C1c2cccc3cccc(c23)N1CN1CCN(c2ccccn2)CC1 10
CCOC(=O)C1=C(NC(=S)NC(=O)c2ccccc2)c2ccccc2CC1(C)C 25
COC(=O)c1cc(N2CCNCC2)nc2ccccc12 39
COc1ccc(S(=O)(=O)NCCCc2ccccc2)cc1 32
COc1cc2c(C(=O)N3CCN(C)CC3)c(CSc3ccccc3)n(C)c2cc1Br 18
CCN1/C(=C\c2ccc3ccccc3[n+]2CC)Sc2cc(C)ccc21 13
O=C(NCc1ccccc1)c1ccc(S(=O)(=O)Nc2cccc(C(F)(F)F)c2)cc1 17
O=c1c2ccccc2oc2nc(C3CCCCC3)n(Cc3ccco3)c(=O)c12 29
Cc1cccc(Cn2c(N3CCN(c4ccccc4)CC3)nc3c2c(=O)n(C)c(=O)n3C)c1 41
CCCCCCn1cc(C(=O)O)c(=O)c2cc(F)c(N3CCCCC3)cc21 12
CN(C)CCn1c(=S)[nH]c2ccc(Cl)cc2c1=O 14
CC(=O)C12CC(C)=C(C)CC1CC1C3CCC4=CC(=O)CCC4(C)C3CCC12C (configuration not stated) 11
Cc1ccc(CN2CCN(/N=C/c3cccnc3)CC2)c(C)c1 12
Clc1ccc(CN2CCN(/N=C/c3cccnc3)CC2)cc1 12
